Measurements published in PubChem BioAssay AID449762 (Southern Research Specialized Biocontainment Screening …, 2010).
Among all 330,000 compounds or so, about 1,900 (0.58%) were called active. About 4% were inconclusive and are not listed. The list is a sample of the results. Measured potencies and affinities stand elsewhere. Unmarked numbers belong to inactive results. No stated cut-off is given here; in the data, inconclusive means inhibition above about 70% without an active follow-up result; inactive means below that.

Test: M. tuberculosis growth inhibition, HTS (AID 449762);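 further: bacterial growth assessed after seven days of incubation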
Conditions: M. tuberculosis H37Rv growth inhibition, 7H9 media; at 25 µM; hits give high values
Molecule Cc1cc(C(=O)Nc2sc3c(c2C#N)CCC(C(C)(C)C)C3)no1 (centres undefined) has an inhibition of -1.37%. CC1CCc2sc(-c3n[nH]c(=S)o3)cc2C1 (centres undefined) showed an inhibition of 4.83%. Cc1[nH]c(C(=O)N/N=C/c2ccc(C(=O)O)cc2)c(C)c1C(=O)N/N=C/c1ccc(C(=O)O)cc1 gave an inhibition of 2.47%. Molecule CCOC(=O)N1c2ccccc2Sc2ccccc21 has an inhibition of 10.8%. Molecule N/C(=N\OC(=O)N1c2ccccc2Sc2ccccc21)c1ccc(Br)cc1 has an inhibition of -4.44%. O=C(O)C(Cc1cnc[nH]1)NS(=O)(=O)c1ccc(Cl)cc1 (centres undefined) gave an inhibition of 0.91%. For CN1CCN(C(=S)c2ccc(N(C)C)cc2)CC1, the inhibition was -4.96%. O=[N+]([O-])c1cccc(/C=N/Nc2nccnc2Cl)c1 gave an inhibition of -0.09%. For COc1ccc(CN2CCC(N3CC(C)OC(C)C3)CC2)c(OC)c1 (centres undefined), the inhibition was 1.06%. In the case of COc1cc(-c2ccc3oc(-c4ccsc4)c(C#CC4(O)CCCCC4)c3c2)cc(OC)c1OC, the inhibition is reported as 51.2%. In the case of CC(C)n1nnc2c(=O)oc3ccccc3c21, the inhibition is reported as 48%. In the case of CCn1nnc2c(=O)oc3ccccc3c21, the inhibition is reported as 28.6%. CC1CC(C)CN(C(=O)Cn2nnc(-c3ccc(Br)cc3)n2)C1 (centres undefined) gave an inhibition of 2.83%. With CCOC(=O)Cn1c(=O)cc(C)c2cccc(C)c21 the inhibition was 57.9%. Work on CCOC(=O)Cn1c(C)cc(=O)c2cccc(C)c21 yielded an inhibition of 16.2%. For COc1ccc(CC(=O)NCc2nnc(SCC(=O)Nc3ccccc3)n2C)cc1, the inhibition was 4.29%. With O=C(NCC(=O)N1CCN(c2ccccc2O)CC1)c1ccccc1 the inhibition was 7.74%. In the case of CCCCCCC1CC(CCc2nc(=S)[nH][nH]2)C(=O)O1 (centres undefined), the inhibition is reported as -0.55%. Molecule COC(=O)c1cc(C(=O)NCC2CCCCC2)cc([N+](=O)[O-])c1 has an inhibition of -5.46%. With O=C(NCC1CCCCC1)c1cccc([N+](=O)[O-])c1 the inhibition was 4.44%. With CCOC(=O)C1(CC2CC2)CCN(Cc2cc(Cl)c(O)c(OC)c2)CC1 the inhibition was -1.14%. For CCCCn1c(=O)c(C(=O)NCc2ccc(Cl)cc2)c(O)c2ccccc21, the inhibition was 13%. Work on O=[N+]([O-])c1cc(C(F)(F)F)cc([N+](=O)[O-])c1N1CCCNCC1 yielded an inhibition of -2.74%. Work on COc1ccc(N=Nc2ccc(O)c3ncccc23)cc1 yielded an inhibition of 64.2%. With Cc1ccc(N=Nc2ccc(O)c3ncccc23)cc1 the inhibition was 63.9%. Molecule COc1ccc(OCCNC(=O)CCCO)cc1 has an inhibition of -4.06%. For Cc1ccsc1/C=N/NC(=O)c1ccc(Cn2cc(Br)cn2)o1, the inhibition was -7.92%. O=C1Nc2cc(C(=O)NCC3CCCO3)ccc2S/C1=C/c1ccccc1F (centres undefined) showed an inhibition of 2.49%. Work on COc1ccc(-c2csc(/C(C#N)=C\c3cccc([N+](=O)[O-])c3)n2)cc1 yielded an inhibition of 9.75%. Work on COc1ccc(-c2csc(/C(C#N)=C\c3ccc(OC)c([N+](=O)[O-])c3)n2)cc1 yielded an inhibition of 11.1%. With C#CC[N+]1(CC#Cc2ccc(C)cc2)CCCCC1 the inhibition was 6.8%. Molecule Cc1ccc(C#CC[N+]2(C)CCCCC2)cc1 has an inhibition of -6.71%. In the case of Cc1ccc(/C=N/Nc2nnc(Cc3ccccc3)c(=O)[nH]2)o1, the inhibition is reported as 0.24%. Work on CCOc1ccc(-c2cc(N)n(S(=O)(=O)c3cccc4nsnc34)n2)cc1 yielded an inhibition of -2.37%. With O=C(NCC(c1ccco1)N1CCOCC1)C1CCCCC1 (centres undefined) the inhibition was 1.93%. Cn1cnc([N+](=O)[O-])c1Sc1ncnc2nc[nH]c12 gave an inhibition of 3.96%. For O=C(CSc1ncnc2nc[nH]c12)c1ccc([N+](=O)[O-])cc1, the inhibition was -8.27%. With COc1ccccc1C(=O)NC(=O)COC(=O)c1nc2nc(C)cc(C)n2n1 the inhibition was -0.8%. CCc1cc2c(=O)c(-c3nc4ccccc4n3C)c(C(C)C)oc2c(CN2CCN(C)CC2)c1O gave an inhibition of 3.5%. Work on CCOc1ccccc1NC1=C(Cl)C(=O)N(c2ccc(OC)cc2)C1=O yielded an inhibition of -6.27%. For COc1ccc(N2C(=O)C(Cl)=C(Nc3ccccc3OC)C2=O)cc1, the inhibition was -3.72%. O=S(=O)(c1ccc2ccccc2c1)N1CCN(CCO)CC1 showed an inhibition of 4.19%. Work on Cc1ccc(S(=O)(=O)N(CC(=O)c2ccc(Cl)cc2)C(=O)N2CCN(C)CC2)cc1 yielded an inhibition of -5.16%. For COc1cccc(CC(NC(C)=O)C(=O)NC2CCN(S(=O)(=O)c3cccc4ccccc34)CC2)c1 (centres undefined), the inhibition was 1.8%. Molecule COC(=O)c1ccc(NC(=O)CSCc2ccccc2C)cc1 has an inhibition of 21.9%. Molecule CCOc1ccccc1N1CCN(C(=O)c2cn(CC3CCCCC3)nn2)CC1 has an inhibition of 53.5%. Cc1cccc(C)c1OCc1cc(C(=O)N2CCN(c3ccccc3)CC2C)no1 (centres undefined) showed an inhibition of 61.7%. Cc1ccnc(NC(=O)c2ccc(Cl)c(NC(=O)c3ccccc3C)c2)c1 gave an inhibition of -1.18%. Molecule O=C(Nc1ccon1)Nc1cccc(Cl)c1Cl has an inhibition of -8.3%. Cc1cc(C(=O)Nc2nc3ccc(S(C)(=O)=O)cc3s2)c(C)o1 gave an inhibition of -11.6%. Cc1ccc2cc(C(c3nnnn3CC3CCCO3)N3CCc4ccccc4C3)c(=O)[nH]c2c1 (centres undefined) gave an inhibition of 11.1%. With Nc1ccc(N=Nc2ccccc2)c2ccccc12 the inhibition was -11.4%. Molecule NS(=O)(=O)c1ccc(N=Nc2ccc(O)c3ncccc23)cc1 has an inhibition of -1.88%. In the case of CCCC(=O)Nc1nnc(S(=O)(=O)N(CC)c2ccc(OC)cc2)s1, the inhibition is reported as 6.35%. For O=c1[nH]c2ccccc2nc1Cc1ccc([N+](=O)[O-])cc1, the inhibition was 1.98%. With Cc1nn(C(C)C(=O)N2CCCC2)c(=O)c2nn(-c3ccccc3)c(C)c12 (centres undefined) the inhibition was 4.45%. With Cc1cc(-c2ccccc2)cc(C)[n+]1Cc1ccccc1 the inhibition was 4.78%. Molecule O=C([O-])c1cc(-c2ccccc2)cc(-c2ccccc2)[n+]1Cc1ccccc1 has an inhibition of 2.25%. In the case of Cn1c(=O)cc(SCC(=O)N2CCCC2)c2ccc(Cl)cc21, the inhibition is reported as 3.77%. For Cn1c(=O)cc(SCC(=O)N2CCOCC2)c2ccc(Cl)cc21, the inhibition was -11.3%. In the case of Cc1cccc(CCNC(=O)c2cc(S(=O)(=O)N3CCCC3)cn2C)c1, the inhibition is reported as -6.27%. Cc1ccc(/C=C/C(=O)OCC(=O)NC(=O)NCc2ccccc2)cc1 gave an inhibition of -1.66%. Work on CC1(C)CC(=O)C2=C(C1)OC(N)=C([N+](=O)[O-])C2c1cccs1 (centres undefined) yielded an inhibition of 3.64%. Molecule Cc1ccc(C2C(C#N)=C(N)OC3=C2C(=O)CC(C)(C)C3)s1 (centres undefined) has an inhibition of 4.01%. COC(C(=O)Nc1cccc(F)c1)c1ccccc1 (centres undefined) gave an inhibition of 1.2%. Work on COc1ccc(/C=C/C(=O)Nc2cc(S(=O)(=O)N3CCCCC3)ccc2N2CCCCC2)cc1OC yielded an inhibition of 6.87%. In the case of CCN1CCN(c2ccc(S(=O)(=O)N3CCCCC3)cc2NC(=O)/C=C/c2ccc([N+](=O)[O-])cc2)CC1, the inhibition is reported as 67.1%. CCCCCNC(=O)c1ccc2c(c1)ncn2-c1ccc(OC)cc1 gave an inhibition of 13.7%. With CCOc1ccc([C@@H]2CC=C(C(=O)O)[C@H](c3ccc(Cl)cc3)N2S(=O)(=O)c2ccc(C)cc2)cc1 the inhibition was -1.26%. Cn1cc(CCNC(=O)CC2C(=O)NCCN2Cc2cccc(Oc3ccccc3)c2)cn1 (centres undefined) gave an inhibition of 2.08%. With CN(C)CCCNC1=CC(=O)CC(c2ccccc2)C1 (centres undefined) the inhibition was -4.95%. Molecule CCCCCNC1=CC(=O)CC(c2ccccc2)C1 (centres undefined) has an inhibition of -1.58%. With COc1ncnc2c1cnn2-c1ccccc1 the inhibition was 7.17%. For C=CCOn1c(=O)c(-c2ccc(OCC)cc2)[n+]([O-])c2ccccc21, the inhibition was 6.39%. For O=C(CCCSc1nc2ccccc2[nH]1)N1CCN(c2ccc([N+](=O)[O-])cc2)CC1, the inhibition was -13.5%. In the case of CC(C)CCNC(=O)C1CCCN(S(=O)(=O)c2ccc(-n3cnnn3)cc2)C1 (centres undefined), the inhibition is reported as 1.26%. In the case of C/C=C/C(=O)OCc1csc(CC(=O)Nc2ccccc2C)n1, the inhibition is reported as -2.53%. Work on CCOC(=O)/C=C/C(=O)OCc1csc(CC(=O)Nc2ccccc2C)n1 yielded an inhibition of -12.3%. Cc1cc(NC(=O)/C(C#N)=C/c2ccc(-c3cccc(C(F)(F)F)c3)o2)n(-c2ccccc2)n1 showed an inhibition of 9.74%. With O=C(NNc1nc2ccccc2s1)Nc1ccc(F)cc1 the inhibition was 7.66%. COc1ccc(OCC(=O)NNc2nc3ccccc3s2)cc1 showed an inhibition of 70%. Work on CC(=O)NNc1nc2ccccc2s1 yielded an inhibition of -19.1%. For COc1ccc2nc(NNC(=O)COc3ccccc3)sc2c1, the inhibition was 6.88%. Molecule CCc1[nH]nc(C(=O)N2CCCC(C(=O)c3cccc(OC(C)C)c3)C2)c1C (centres undefined) has an inhibition of 8.32%. CCOC(=O)Cn1nc(-c2ccc(C)cc2)ccc1=O gave an inhibition of -1.62%. COC(=O)c1ccc(C(=O)OC)c(NC(=O)CSc2ccccn2)c1 gave an inhibition of 45%. With CCOC(=O)c1ccccc1NC(=O)CSc1cccc[n+]1[O-] the inhibition was -5.24%. Cc1c(Cl)cccc1NC(=O)CCN1CCN(C)CC1 showed an inhibition of -6.21%. O=C(NCCc1ccccc1)c1c(O)c2cccc3c2n(c1=O)CC3 gave an inhibition of -1.91%. CCCCN(C(=O)NC(=O)Nc1ccc(C)cn1)S(C)(=O)=O gave an inhibition of -2%. Molecule CC1CCN(CCCn2c(SCC(=O)Nc3ccccc3Cl)nc3ccccc3c2=O)CC1 has an inhibition of 6.66%. Cc1ccc(NC(=O)CSc2nc3ccccc3c(=O)n2CCCN2CCCCC2)cc1C gave an inhibition of 24.1%. Cc1ccccc1N(Cc1cc(=O)[nH]c2ccccc12)C(=O)C(C)C gave an inhibition of -1.51%. In the case of C#CCCC/C(=C\C(=O)N(C)[C@H](C(=O)N(C)[C@H](C(=O)N(C)[C@H](C(=O)N(C)[C@H](C(N)=O)C(C)C)C(C)C)C(C)C)C(C)C)OC, the inhibition is reported as 2.88%.
